We go through 98 sequences from PMC10668032, “Altered binding affinity of SIX1-Q177R correlates with enhanced WNT5A and WNT pathway effector expression in Wilms tumor”.

In all, about 33,000 sequences were measured (“e-score”: median about -0.05, highest 2% from about 0.38 on). What follows is part of a selection rich in the highest values, with near analogues and random picks from the rest.

For this test, the target named is T1, SIX1-Q177R homeodomain (human, UniProt Q15475 108-198, Q177R).
T1 sequence: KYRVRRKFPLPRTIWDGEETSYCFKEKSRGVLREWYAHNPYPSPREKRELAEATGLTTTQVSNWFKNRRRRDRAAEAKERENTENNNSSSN
The test is described as follows: universal protein binding microarray; Universal all-10-mer PBM (8x60K, AMADID 030236), 300 nM GST-tagged protein, Alexa Fluor 488 anti-GST; buffer, salt, pH and temperature not stated (as in Berger); high values mean tight binding. To be noted: protein: ivt; tags: N-terminal GST; dsDNA, one strand shown. The gist of the method: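 After in vitro transcription/translation, GST-tagged homeodomains were quantified against a recombinant GST standard curve by anti-GST western blot. They were then placed in duplicate at 300 nM final concentration on universal 'all 10-mer' protein binding microarrays of 8×60K format.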
Take CGGGTATC: the binding signal is 0.374 ± 0.0147 E-score.
Regarding CACCATGA, the binding signal is 0.289 ± 0.0156 E-score.
As for ACACCACA, the figure is 0.485 ± 0.000106 E-score.
As for AGTGTTCC, the binding signal was determined as 0.334 ± 0.0173 E-score.
For AAGGGATC, the binding signal turned out to be 0.194 ± 0.0447 E-score.
The figure for CACCACGC is 0.2817 ± 0.00156 E-score; for CCCCTACC it is 0.237 ± 0.0383 E-score; for ACTATGTG it is 0.17 ± 0.0249 E-score.
Take CATGATAC: the binding signal was 0.287 ± 0.0236 E-score.
Regarding GTGTGGGA, the binding signal was 0.286 ± 0.0336 E-score.
As for GGAACCCA, the figure is 0.181 ± 0.0136 E-score; as for ACAAGGTG, 0.264 ± 0.0157 E-score; as for AAGCGGTG, 0.214 ± 0.0624 E-score.
Consider GCTACACC, for which the binding signal was 0.473 ± 0.00658 E-score.
CACCAAGG: the binding signal is 0.265 ± 0.0125 E-score.
As for ACCGCCCC, the figure is 0.157 ± 0.0585 E-score.
With GTCTAACA, the binding signal came out at 0.204 ± 0.0271 E-score.
ATCACACG: the binding signal was 0.318 ± 0.0128 E-score.
Take CACCACTA: the binding signal is 0.3486 ± 0.00204 E-score.
The figure for CCGTATCA is 0.245 ± 0.0466 E-score.
As to AGTGTCGG, the binding signal was found to be 0.4212 ± 0.00372 E-score.
As for CGTACTCC, the binding signal came to 0.221 ± 0.003 E-score.
AGGTGTGC: the binding signal was determined as 0.322 ± 0.019 E-score.
In the case of ACTGTGTG, the binding signal was 0.177 ± 0.0389 E-score.
As for AAGGGGGT, the figure is 0.293 ± 0.0313 E-score.
For ACCTGGGG, the binding signal was 0.21 ± 0.0103 E-score.
Turning to TATTGACA, the binding signal is 0.194 ± 0.0479 E-score.
Consider CACTCATA, for which the binding signal came out at 0.195 ± 0.0111 E-score.
The figure for TGGTGTAA is 0.486 ± 0.00978 E-score.
As for ACACCGAT, the figure is 0.473 ± 0.00479 E-score; as for CATGCACC, 0.165 ± 0.0266 E-score.
Consider ACATACAC, for which the binding signal came out at 0.421 ± 0.012 E-score.
ACACTGAT: the binding signal came out at 0.374 ± 0.00694 E-score.
In the case of ACCCCACT, the binding signal came to 0.207 ± 0.00426 E-score.
Take CGTGTTTC: the binding signal was 0.339 ± 0.0138 E-score.
Regarding CCTACGCA, the binding signal is 0.17 ± 0.0129 E-score.
As for GAGACACC, the figure is 0.462 ± 0.0147 E-score; as for CAAGACAC, 0.4021 ± 0.00161 E-score; as for AGACACGA, 0.369 ± 0.0153 E-score.
Turning to GGCGTGTA, the binding signal amounted to 0.4378 ± 0.00204 E-score.
The figure for GATGATAC is 0.242 ± 0.0302 E-score; for ACTCAACA it is 0.172 ± 0.00693 E-score; for CCCCGACG it is 0.162 ± 0.0371 E-score.
Turning to CGTGTGGC, the binding signal is 0.181 ± 0.00793 E-score.
As for CCTCGACA, the figure is 0.218 ± 0.00226 E-score; as for AGGCGTAC, 0.221 ± 0.0327 E-score; as for ACCCGGCG, 0.235 ± 0.0231 E-score.
The figure for AGCACCGG is 0.206 ± 0.0351 E-score; for AAACACCT it is 0.419 ± 0.00791 E-score; for ACGGTGTA it is 0.4693 ± 0.00139 E-score.
In the case of GGAGTCAA, the binding signal came out at 0.2 ± 0.0177 E-score.
As for CGTGTACA, the figure is 0.427 ± 0.00703 E-score; as for ACCGAACA, 0.196 ± 0.0386 E-score; as for ACCCCAAC, 0.237 ± 0.00988 E-score.
As for ACACTGTA, the binding signal was determined as 0.3506 ± 0.0019 E-score.
Take TGCACCAA: the binding signal was found to be 0.211 ± 0.0149 E-score.
Regarding CCCACCCA, the binding signal is 0.204 ± 0.0309 E-score.
Consider GTATCCCA, for which the binding signal was 0.252 ± 0.00467 E-score.
With GCAGACAC, the binding signal was 0.352 ± 0.0222 E-score.
Regarding CTAGTCAC, the binding signal was found to be 0.19 ± 0.0126 E-score.
Regarding GACAGGGC, the binding signal came out at 0.162 ± 0.0431 E-score.
As for CGCATTGC, the binding signal amounted to 0.166 ± 0.0234 E-score.
ATAGCGTG: the binding signal is 0.159 ± 0.0173 E-score.
As for CAACACCG, the figure is 0.46689 ± 0.000212 E-score; as for ACTCCACT, 0.263 ± 0.0258 E-score; as for ACTCACAC, 0.3 ± 0.0164 E-score.
For the sequence CACGTTAC, the binding signal worked out at 0.179 ± 0.0457 E-score.
The figure for CTTAGGGA is 0.151 ± 0.0622 E-score; for ACACTCGG it is 0.408 ± 0.0187 E-score; for CCCCTAGC it is 0.177 ± 0.00211 E-score.
The figure for CCGTGTGA is 0.299 ± 0.0309 E-score; for ACACTCTC it is 0.3915 ± 0.00342 E-score; for CCGAATAC it is 0.163 ± 0.00356 E-score.
Regarding GGCGTTAC, the binding signal came out at 0.154 ± 0.00446 E-score.
As for GGTATCGA, the figure is 0.2937 ± 0.0007 E-score; as for CAAGGATA, 0.184 ± 0.029 E-score; as for GATACCGA, 0.214 ± 0.0181 E-score.
With CACGCTTC, the binding signal turned out to be 0.24 ± 0.0251 E-score.
Consider CCCCCGAC, for which the binding signal amounted to 0.272 ± 0.00679 E-score.
On to AGATACCA, for which the binding signal came out at 0.192 ± 0.0243 E-score.
ACAAGGTC: the binding signal amounted to 0.218 ± 0.0287 E-score.
Consider TGTCGTAA, for which the binding signal stood at 0.163 ± 0.00414 E-score.
In the case of ACCAGGTG, the binding signal stood at 0.217 ± 0.0167 E-score.
As for ACCGGACA, the figure is 0.245 ± 0.00259 E-score; as for AATGACAC, 0.464 ± 0.0115 E-score.
The figure for CACCACCC is 0.3364 ± 0.00314 E-score.
In the case of GCTGACAC, the binding signal turned out to be 0.444 ± 0.00725 E-score.
Regarding ATACACAG, the binding signal stood at 0.187 ± 0.0325 E-score.
With GTTGTGTA, the binding signal is 0.255 ± 0.0169 E-score.
The figure for ATTGACAC is 0.438 ± 0.0129 E-score; for AACACTGG it is 0.37323 ± 0.000191 E-score.
For CTGAGGTA, the binding signal turned out to be 0.185 ± 0.0187 E-score.
In the case of GACGTGTA, the binding signal is 0.368 ± 0.0248 E-score.
As for CACCTTTA, the figure is 0.223 ± 0.0267 E-score.
Take AACACACT: the binding signal is 0.276 ± 0.0133 E-score.
On to AGCCCGGG, for which the binding signal came to 0.157 ± 0.00865 E-score.
Regarding ACCCAGAA, the binding signal is 0.179 ± 0.00761 E-score.
For CTTCTACA, the binding signal is 0.161 ± 0.0182 E-score.
